# Where “and” joins values, the source holds several entries; their conditions need not be identical. Equal values may be shown once. The panel holds about 79,000 compounds, 15% with a hit somewhere; the sample as a whole holds those more often. A number with no mark means an inactive call. Calls of active or inactive are those of the source. Cut-off read from the data, not from the text of the source: active = growth inhibition above about 70%; inactive = the rest.
# Experiment: NCI Yeast Anticancer Drug Screen. Data for the bub3 strain (AID 167)
# Conditions: S. cerevisiae bub3 mutant strain, active compounds read high
# Experimental: Growth inhibition of yeast strains with defined genetic alterations is measured as a screen for potential anti-cancer activity. Selected strains with alterations in DNA damage repair or cell cycle control were exposed to compounds and growth inhibition was measured relative to vehicle treated controls. The strain used in this assay is bub3
# [1] = at 5.0 µM (retest, dose inferred, filed as 0.5)
# [2] = at 50.0 µM (retest, dose inferred, filed as 5.0)
Compound,growth inhibition [1],growth inhibition [2],growth inhibition (at 50.0 µM)
COc1ccc(C(Cn2ccnc2)Sc2ccc(Cl)c(Cl)c2)cc1 (configuration not stated),76% (active),98% (active),86.5% (active)
CCCOS(=O)(=O)c1ccccc1,23%,42%,-1.4%
O=C1C=CC(=O)c2c(O)c(CO)c(CO)c(O)c21,40%,98% (active),74.2% (active)
Cc1cc2cccnc2c2ncccc12,21%,99% (active),99.3% (active)
Cn1c(-c2ccccc2)c(/C=C/C2=[N+](C)c3ccccc3C2(C)C)c2ccccc21,93% (active),100% (active),99.5% (active)
COc1ccc(C(N)=O)cc1,-6%,-5%,–
Clc1ccccc1C(c1ccccc1)(c1ccccc1)n1ccnc1,34%,99% (active),99.6% (active)
CC(=O)Nc1ccc(C(=O)CCl)cc1,99% (active),99% (active),7.6%
CC(C)Nc1ccc(Nc2ccc(NC(C)C)cc2)cc1,-7%,80% (active),92.5% (active)
NC1=C(Br)C(=O)c2ncccc2C1=O,9%,83% (active),90.3% (active)
N#Cc1ccc(Br)cc1[N+](=O)[O-],87% (active),100% (active),–
COc1cc(OC)c(/C=C/c2c3ccccc3cc[n+]2C)c(OC)c1,67%,79% (active),59.3%
CCOC(=O)CNC(=O)C(Cc1ccccc1)NC(=O)c1ccccc1N (configuration not stated),–,–,8.7% and 4.45%
O=C1OCC/C1=C\c1ccco1,–,–,-6.75% and 17.9%
S=C(S)NCCNC(=S)S.[Cu+2],–,–,-18.2% and -14.6%
CC(=O)NC(Cc1ccccc1)C(=O)O (configuration not stated),–,–,6.25% and -14.1%
CC(=O)N(O)CCCCCNC(=O)CCC(=O)N(O)CCCCCNC(=O)CCC(=O)N(O)CCCCCN,–,–,9.55% and 0.5%
COc1ccccc1/C=C/C(=O)O,–,–,3.95% and 10.9%
O=C(OCC(OC(=O)c1ccccc1)C(OC(=O)c1ccccc1)c1cnn(-c2ccccc2)n1)c1ccccc1 (configuration not stated),–,–,-10.8% and -1.55%
CC(=O)OCC(OC(C)=O)C(OC(C)=O)C(OC(C)=O)C(C=NN(C(C)=O)S(=O)(=O)c1ccc(/C=C2\NC(=O)N(C)C2=O)cc1)OC(C)=O (configuration not stated),–,–,12.7% and 12.6%

# From PubChem BioAssay (NCI)
